# Source: PubChem BioAssay (EPA / NIEHS)
# Results filed as inconclusive are left out. Activity calls are given as the source filed them. How the source made its calls, unless noted: active means hit-call score of the fitted dose curve at least 0.9, where 1 is the maximum; inactive means score below 0.9.
# What was measured:
# [1] = target: Paired box protein Pax-6 (Homo sapiens) (UniProt P26367); assay: ATG_Pax6_CIS: Attagene CIS-FACTORIAL HepG2 Assay for human Paired Box 6 (PAX6) (AID 2282956); conditions: HepG2 CIS-FACTORIAL PAX6 reporter transcription, RNA readout; actives raise or lower the signal
# Outline: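 Fluorescent RT-PCR products separated by capillary electrophoresis report PAX6-linked promoter mRNA in HepG2 cells 24 h post-dose. Curves fitted bidirectionally, DMSO as negative control.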
# [2] = ATG_PXRE_CIS: Attagene CIS-FACTORIAL HepG2 Assay for human Pregnane X Receptor Element (PXRE) (AID 2282957); conditions: HepG2 Attagene CIS-FACTORIAL PXRE reporter, mRNA; actives raise or lower the signal
# Outline: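 After a 24 h chemical incubation, total RNA from transfected HepG2 cells was reverse-transcribed and reporter cDNA amplified, FAM-labeled, HpaI-digested and sized by capillary electrophoresis. DMSO served as baseline for bidirectional curve fitting.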
# [3] = ATG_PPRE_CIS: Attagene CIS-FACTORIAL HepG2 Assay for human Peroxisome Proliferator-activated Response Element (PPRE) (AID 2282958); conditions: HepG2 PPRE cis-element reporter, Attagene transcription factor profiling; actives raise or lower the signal
# Outline: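 PPRE activity in HepG2: transient cis-reporter transfection, 24 h compound incubation, reporter mRNA by RT-PCR and CE fluorescence; gain/loss fitted against DMSO.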
# [4] = ATG_RORE_CIS: Attagene CIS-FACTORIAL HepG2 Assay for human RAR-related Orphan Receptor Element (RORE) (AID 2282959); conditions: HepG2 Attagene cis-factorial RORE reporter, mRNA; actives raise or lower the signal
# Outline: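 A 24-hour exposure of transfected HepG2 hepatoma cells precedes RNA isolation and reporter RT-PCR. Labeled products are digested with HpaI and resolved by capillary electrophoresis, with gain or loss of signal scored relative to DMSO.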
# [5] = ATG_Sox_CIS: Attagene CIS-FACTORIAL HepG2 Assay for human SRY-box transcription factor (SOX) (AID 2282960); conditions: HepG2 Attagene cis-factorial SOX reporter, mRNA; actives raise or lower the signal
# Outline: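 HepG2, cis reporter units, 24 h exposure. Reporter mRNA: RT-PCR → FAM labelling → HpaI → CE fluorescence. Bidirectional fit vs DMSO.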
# [6] = target: Transcription factor Sp1 (Homo sapiens) (UniProt P08047); assay: ATG_Sp1_CIS: Attagene CIS-FACTORIAL HepG2 Assay for human Specificity Protein 1 (Sp1) (AID 2282961); conditions: HepG2 Sp1 cis-reporter transcription, actives raise or lower the signal
# Outline: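 Liver-derived HepG2 cells, cis-element reporter library, 24 h treatment; RNA isolated, cDNA amplified with reporter-specific primers, FAM-labeled fragments sized on capillary analyzer. DMSO baseline, bidirectional curve fit.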
# [7] = ATG_SREBP_CIS: Attagene CIS-FACTORIAL HepG2 Assay for human Sterol Regulatory Element Binding (SREBP) (AID 2282962); conditions: HepG2 Attagene cis-factorial SREBP reporter, mRNA; actives raise or lower the signal
# Outline: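 Endogenous factor activity is measured in HepG2 through multiplexed reporter units under cis-element control. Following a 24 h incubation, reporter transcripts are reverse-transcribed, PCR-amplified and sized by capillary electrophoresis; activity is fitted in both directions relative to DMSO.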
# [8] = target: Signal transducer and activator of transcription 3 (Homo sapiens) (UniProt P40763); assay: ATG_STAT3_CIS: Attagene CIS-FACTORIAL HepG2 Assay for human Signal Transducer and Activator of Transcription 3 (STAT3) (AID 2282963); conditions: HepG2, Attagene cis-factorial STAT3 reporter transcription; actives raise or lower the signal
# Outline: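 Fluorescence intensity of 6-FAM-labelled reporter fragments, separated by capillary electrophoresis after RT-PCR, gave the signal. Cells were HepG2 transfected with cis-element reporter units and treated 24 h; fitting was bidirectional relative to DMSO.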
# [9] = ATG_TA_CIS: Attagene CIS-FACTORIAL HepG2 Assay for human TA Basal Promoter (AID 2282964); conditions: HepG2 Attagene CIS-factorial TA basal promoter reporter; actives raise or lower the signal
# Outline: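 Transfected HepG2, 24 h compound exposure; RNA → RT-PCR → FAM primer extension → HpaI cut → CE fluorescence. Gain/loss-of-signal fitted against DMSO negative control. Background-control readout.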
# [10] = ATG_TCF_b_cat_CIS: Attagene CIS-FACTORIAL HepG2 Assay for human T-Cell-Factor with beta-catenin (TCF/b-cat) (AID 2282965); conditions: HepG2 TCF/beta-catenin cis-reporter transcription, actives raise or lower the signal
# Outline: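 HepG2, transient MRTU transfection, cis-element-driven reporters (endogenous TFs). 24 h compound exposure. Readout: reporter mRNA by RT-PCR + 6-FAM primer extension, HpaI digest, capillary electrophoresis. Gain/loss fit vs DMSO baseline.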
# [11] = ATG_TAL_CIS: Attagene CIS-FACTORIAL HepG2 Assay for human TAL Basal Promoter (AID 2282966); conditions: HepG2 Attagene cis-factorial TAL promoter reporter; actives raise or lower the signal;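 further: background control endpoint measuring basal TAL promoter reporter mRNA not a specific factor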
# Outline: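 Basal-promoter background-control endpoint from a multiplexed HepG2 reporter panel. Cells were exposed 24 h, then reporter mRNA was read by RT-PCR/CE fluorescence and fitted in both directions relative to DMSO.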
# [12] = ATG_TGFb_CIS: Attagene CIS-FACTORIAL HepG2 Assay for human Transforming Growth Factor (TGF) (AID 2282967); conditions: HepG2 Attagene CIS TGFb reporter, mRNA transcription; actives raise or lower the signal
# Outline: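 Readout: fluorescently labeled reporter cDNA fragments resolved by capillary electrophoresis after RT-PCR. Transfected HepG2 cells dosed for 24 h; endogenous TF activity at TGFB1-linked cis element; gain or loss fitted relative to DMSO.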
# [13] = ATG_VDRE_CIS: Attagene CIS-FACTORIAL HepG2 Assay for human Vitamin D Receptor Element (VDRE) (AID 2282968); conditions: HepG2 VDRE cis-reporter transcription, actives raise or lower the signal
# Outline: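 Compounds were applied for 24 h to HepG2 cells transfected with promoter-regulated reporter units. Total RNA was reverse-transcribed, and reporter amplicons were fluorescently labelled and sized by capillary electrophoresis.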
# [14] = target: Estrogen receptor (Homo sapiens) (UniProt P03372); assay: ATG_ERa_TRANS: Attagene TRANS-FACTORIAL HepG2 Assay for human Estrogen Receptor alpha (ERa) (AID 2282970; active means hit-call score of the fitted dose curve at least 0.9, where 1 is the maximum); conditions: HepG2 Attagene TRANS ERa GAL4 reporter, mRNA
# Outline: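 Gal4-fusion ERa transactivation, measured as reporter transcript level in transiently transfected HepG2 cells. Exposure 24 h; RT-PCR plus capillary electrophoresis with fluorescence detection.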
# [15] = target: X-box-binding protein 1 (Homo sapiens) (UniProt P17861); assay: ATG_Xbp1_CIS: Attagene CIS-FACTORIAL HepG2 Assay for human X-box Binding Protein 1 (XBP1) (AID 2282972); conditions: HepG2 XBP1 cis-element reporter, Attagene multiplex; actives raise or lower the signal
# Outline: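 Multiplexed cis-reporter readout in transfected HepG2 liver cells. Exposure lasted 24 hours. Activity in either direction was fitted against DMSO as negative control and baseline.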
# [16] = ATG_GAL4_TRANS: Attagene TRANS-FACTORIAL HepG2 Assay for GAL4 (Internal Marker) (AID 2282976; active means hit-call score of the fitted dose curve at least 0.9, where 1 is the maximum); conditions: HepG2 Attagene TRANS GAL4 internal marker reporter
# Outline: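 Background-control readout: GAL4-UAS reporter transcript in transiently transfected HepG2 cells after 24 h compound exposure. Measured by RT-PCR, 6-FAM primer extension, HpaI digest and capillary electrophoresis; gain-of-signal fit versus DMSO.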
# [17] = target: Nuclear receptor subfamily 1 group I member 3 (Homo sapiens) (UniProt Q14994); assay: ATG_CAR_TRANS: Attagene TRANS-FACTORIAL HepG2 Assay for human Constitutive Androstane Receptor (CAR) (AID 2282969; active means hit-call score of the fitted dose curve at least 0.9, where 1 is the maximum;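 further: activators raise reporter mRNA above DMSO so AC50 marks induction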); conditions: HepG2 Attagene TRANS-FACTORIAL CAR reporter
# Outline: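 Transiently transfected HepG2, multiplex TRANS reporters (CAR-Gal4 chimera driving GAL4-UAS reporter). 24 h dosing. Readout: reporter transcript by RT-PCR + capillary electrophoresis, fluorescence intensity; positive direction vs DMSO.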
# [18] = ATG_M_19_TRANS: Attagene TRANS-FACTORIAL HepG2 Assay for M19 Transcription Factor (Internal Marker) (AID 2282974; active means hit-call score of the fitted dose curve at least 0.9, where 1 is the maximum); conditions: HepG2 Attagene TRANS-FACTORIAL M19 internal marker reporter
# Outline: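 Transfected HepG2 (GAL4-UAS MRTUs), 24 h compound, TriZol RNA, DNase-treated RT, reporter PCR, FAM label, HpaI digest, CE fluorescence; gain vs DMSO.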
# [19] = target: Estrogen-related receptor gamma (Homo sapiens) (UniProt P62508); assay: ATG_ERRg_TRANS: Attagene TRANS-FACTORIAL HepG2 Assay for human Estrogen-Related Receptor gamma (ERRg) (AID 2282977; active means hit-call score of the fitted dose curve at least 0.9, where 1 is the maximum;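 further: hits increase reporter signal over DMSO so potencies reflect activators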); conditions: HepG2 Attagene TRANS reporter, ERRg transactivation
# Outline: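 Induction of reporter transcripts through a chimeric NR-Gal4 protein is quantified in transfected human HepG2 liver cells after 24 h chemical exposure, using RT-PCR with capillary electrophoresis detection and DMSO as baseline.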
# Chain of X-box-binding protein 1 (Homo sapiens) (P17861 whole entry, looked up): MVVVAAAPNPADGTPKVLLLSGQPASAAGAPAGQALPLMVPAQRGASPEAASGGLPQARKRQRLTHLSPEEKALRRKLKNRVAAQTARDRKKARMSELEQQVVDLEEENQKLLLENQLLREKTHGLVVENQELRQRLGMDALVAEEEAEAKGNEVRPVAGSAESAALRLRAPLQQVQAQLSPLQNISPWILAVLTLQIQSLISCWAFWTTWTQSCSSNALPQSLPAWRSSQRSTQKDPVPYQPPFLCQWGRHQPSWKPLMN
# Chain of Paired box protein Pax-6 (Homo sapiens) (P26367 whole entry, looked up): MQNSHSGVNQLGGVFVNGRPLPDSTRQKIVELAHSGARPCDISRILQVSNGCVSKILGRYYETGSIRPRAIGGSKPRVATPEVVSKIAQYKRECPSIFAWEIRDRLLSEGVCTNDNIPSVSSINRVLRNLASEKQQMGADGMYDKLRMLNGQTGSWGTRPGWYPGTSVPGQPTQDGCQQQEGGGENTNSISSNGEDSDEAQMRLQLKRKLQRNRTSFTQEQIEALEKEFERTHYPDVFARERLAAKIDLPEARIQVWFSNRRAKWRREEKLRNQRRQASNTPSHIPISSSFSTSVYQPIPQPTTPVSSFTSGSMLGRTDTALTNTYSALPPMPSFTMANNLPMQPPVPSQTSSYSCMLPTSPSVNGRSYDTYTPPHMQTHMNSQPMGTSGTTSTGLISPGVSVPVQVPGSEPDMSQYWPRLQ
# Chain of Signal transducer and activator of transcription 3 (Homo sapiens) (P40763 whole entry, looked up, the tested form may be a part): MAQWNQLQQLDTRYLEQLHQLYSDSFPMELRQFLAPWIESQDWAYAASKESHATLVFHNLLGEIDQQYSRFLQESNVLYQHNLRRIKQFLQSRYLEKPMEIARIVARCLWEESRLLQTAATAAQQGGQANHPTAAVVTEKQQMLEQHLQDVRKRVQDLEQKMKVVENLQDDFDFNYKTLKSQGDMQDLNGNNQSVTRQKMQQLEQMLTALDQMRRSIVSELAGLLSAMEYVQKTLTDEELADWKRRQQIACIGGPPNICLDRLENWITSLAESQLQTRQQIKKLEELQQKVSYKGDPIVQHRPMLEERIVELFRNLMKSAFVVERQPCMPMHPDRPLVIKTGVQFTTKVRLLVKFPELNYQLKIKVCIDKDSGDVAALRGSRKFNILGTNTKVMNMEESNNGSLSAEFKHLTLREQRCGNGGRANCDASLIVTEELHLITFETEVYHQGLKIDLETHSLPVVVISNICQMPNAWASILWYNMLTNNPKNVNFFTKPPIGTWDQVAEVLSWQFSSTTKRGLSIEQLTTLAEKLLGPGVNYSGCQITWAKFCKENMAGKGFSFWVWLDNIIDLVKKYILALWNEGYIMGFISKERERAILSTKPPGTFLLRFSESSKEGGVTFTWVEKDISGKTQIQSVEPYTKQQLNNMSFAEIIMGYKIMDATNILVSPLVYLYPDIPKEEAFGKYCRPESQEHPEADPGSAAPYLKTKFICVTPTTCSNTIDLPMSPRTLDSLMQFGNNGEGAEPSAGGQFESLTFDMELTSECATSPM
# Chain of Transcription factor Sp1 (Homo sapiens) (P08047 whole entry, looked up, the tested form may be a part): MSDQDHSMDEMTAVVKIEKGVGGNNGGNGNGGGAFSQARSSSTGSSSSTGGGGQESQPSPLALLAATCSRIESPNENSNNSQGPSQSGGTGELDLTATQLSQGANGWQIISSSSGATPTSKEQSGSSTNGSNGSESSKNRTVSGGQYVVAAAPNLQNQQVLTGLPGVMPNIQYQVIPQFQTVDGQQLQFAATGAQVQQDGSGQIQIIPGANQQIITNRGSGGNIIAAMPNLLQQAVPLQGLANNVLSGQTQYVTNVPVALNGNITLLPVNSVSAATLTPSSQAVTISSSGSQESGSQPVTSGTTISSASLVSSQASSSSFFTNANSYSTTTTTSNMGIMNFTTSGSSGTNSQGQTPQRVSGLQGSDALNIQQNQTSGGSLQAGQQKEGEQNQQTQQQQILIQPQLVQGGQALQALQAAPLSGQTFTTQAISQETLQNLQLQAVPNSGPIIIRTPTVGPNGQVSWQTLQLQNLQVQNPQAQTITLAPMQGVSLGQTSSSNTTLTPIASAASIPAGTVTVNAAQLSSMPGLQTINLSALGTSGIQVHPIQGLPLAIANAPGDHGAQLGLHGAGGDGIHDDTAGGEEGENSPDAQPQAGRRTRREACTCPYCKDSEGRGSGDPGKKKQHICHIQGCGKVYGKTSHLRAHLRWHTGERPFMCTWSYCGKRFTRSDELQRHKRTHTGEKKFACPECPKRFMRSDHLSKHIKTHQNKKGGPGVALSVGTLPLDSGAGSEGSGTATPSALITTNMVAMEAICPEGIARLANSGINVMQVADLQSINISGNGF
# Chain of Estrogen receptor (Homo sapiens) (P03372 whole entry, looked up, the tested form may be a part): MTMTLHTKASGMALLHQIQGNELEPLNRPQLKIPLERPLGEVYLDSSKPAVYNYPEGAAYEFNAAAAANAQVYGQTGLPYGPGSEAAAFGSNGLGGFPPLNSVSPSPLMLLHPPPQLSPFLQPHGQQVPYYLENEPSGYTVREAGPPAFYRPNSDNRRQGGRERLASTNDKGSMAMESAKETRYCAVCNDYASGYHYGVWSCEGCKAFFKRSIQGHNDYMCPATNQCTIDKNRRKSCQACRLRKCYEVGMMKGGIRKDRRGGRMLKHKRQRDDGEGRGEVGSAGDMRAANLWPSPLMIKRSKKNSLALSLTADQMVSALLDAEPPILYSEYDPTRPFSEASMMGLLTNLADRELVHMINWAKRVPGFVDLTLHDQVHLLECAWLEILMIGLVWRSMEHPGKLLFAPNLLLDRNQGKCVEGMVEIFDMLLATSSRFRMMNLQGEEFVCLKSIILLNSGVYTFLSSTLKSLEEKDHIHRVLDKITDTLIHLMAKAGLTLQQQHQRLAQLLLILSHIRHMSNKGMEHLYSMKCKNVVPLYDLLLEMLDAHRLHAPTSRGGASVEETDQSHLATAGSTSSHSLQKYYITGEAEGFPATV
# Chain of Estrogen-related receptor gamma (Homo sapiens) (P62508 whole entry, looked up, the tested form may be a part): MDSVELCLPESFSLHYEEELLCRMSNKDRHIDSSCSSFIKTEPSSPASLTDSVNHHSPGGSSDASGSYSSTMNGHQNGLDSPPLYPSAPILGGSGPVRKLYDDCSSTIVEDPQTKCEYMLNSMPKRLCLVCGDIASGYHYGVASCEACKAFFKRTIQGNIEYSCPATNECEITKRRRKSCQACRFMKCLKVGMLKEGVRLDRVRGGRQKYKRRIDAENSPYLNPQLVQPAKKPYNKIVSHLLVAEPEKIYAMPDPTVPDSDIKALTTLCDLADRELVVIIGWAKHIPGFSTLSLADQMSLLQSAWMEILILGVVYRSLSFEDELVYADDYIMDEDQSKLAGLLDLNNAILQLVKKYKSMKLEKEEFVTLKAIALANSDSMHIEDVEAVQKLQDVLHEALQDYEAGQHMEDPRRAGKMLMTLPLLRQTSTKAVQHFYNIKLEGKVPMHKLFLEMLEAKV
# Chain of Nuclear receptor subfamily 1 group I member 3 (Homo sapiens) (Q14994 whole entry, looked up, the tested form may be a part): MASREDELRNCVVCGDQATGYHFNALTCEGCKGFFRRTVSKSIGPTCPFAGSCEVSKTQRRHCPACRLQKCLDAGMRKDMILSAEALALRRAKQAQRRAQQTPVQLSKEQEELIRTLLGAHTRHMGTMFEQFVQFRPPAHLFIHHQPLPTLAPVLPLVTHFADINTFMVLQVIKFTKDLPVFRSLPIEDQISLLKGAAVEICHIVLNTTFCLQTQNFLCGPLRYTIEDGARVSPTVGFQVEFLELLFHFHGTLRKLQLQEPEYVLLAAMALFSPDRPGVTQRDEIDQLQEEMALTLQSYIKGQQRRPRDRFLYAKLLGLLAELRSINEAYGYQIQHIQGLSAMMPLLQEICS
smiles,measurement,setting,value
O=[N+]([O-])c1ccc(CO)cc1,outcome,[1],inactive
same,AC50,[2],5.54 µM (active)
same,outcome,[3],inactive
same,outcome,[4],inactive
same,outcome,[5],inactive
same,outcome,[6],inactive
same,outcome,[7],inactive
same,outcome,[8],inactive
same,outcome,[9],inactive
same,outcome,[10],inactive
same,outcome,[11],inactive
same,outcome,[12],inactive
same,outcome,[13],inactive
same,outcome,[14],inactive
same,outcome,[15],inactive
same,outcome,[16],inactive
CCOC(=O)CC,outcome,[1],inactive
same,outcome,[2],inactive
same,outcome,[3],inactive
same,outcome,[4],inactive
same,outcome,[5],inactive
same,outcome,[6],inactive
same,outcome,[7],inactive
same,outcome,[8],inactive
same,outcome,[9],inactive
same,outcome,[10],inactive
same,outcome,[11],inactive
same,outcome,[12],inactive
same,outcome,[13],inactive
same,outcome,[17],inactive
same,outcome,[14],inactive
same,outcome,[15],inactive
c1ccc(CNCc2ccccc2)cc1,outcome,[1],inactive
same,AC50,[2],36 µM (active)
same,outcome,[3],inactive
same,outcome,[4],inactive
same,outcome,[5],inactive
same,outcome,[6],inactive
same,outcome,[7],inactive
same,outcome,[8],inactive
same,outcome,[9],inactive
same,outcome,[10],inactive
same,outcome,[11],inactive
same,outcome,[12],inactive
same,outcome,[13],inactive
same,outcome,[14],inactive
same,outcome,[15],inactive
same,outcome,[16],inactive
C1=CCCC1,outcome,[1],inactive
same,outcome,[2],inactive
same,outcome,[3],inactive
same,outcome,[4],inactive
same,outcome,[5],inactive
same,outcome,[6],inactive
same,outcome,[7],inactive
same,outcome,[8],inactive
same,outcome,[9],inactive
same,outcome,[10],inactive
same,outcome,[11],inactive
same,outcome,[12],inactive
same,outcome,[13],inactive
same,outcome,[14],inactive
same,outcome,[15],inactive
same,outcome,[18],inactive
same,outcome,[16],inactive
Cc1ccc([N+](=O)[O-])cc1S(=O)(=O)O,outcome,[1],inactive
same,outcome,[2],inactive
same,outcome,[3],inactive
same,outcome,[4],inactive
same,AC50,[5],180 µM (active)
same,AC50,[6],156 µM (active)
same,outcome,[7],inactive
same,outcome,[8],inactive
same,outcome,[9],inactive
same,outcome,[10],inactive
same,outcome,[11],inactive
same,outcome,[12],inactive
same,outcome,[13],inactive
same,outcome,[14],inactive
same,outcome,[15],inactive
same,outcome,[18],inactive
Cc1cccc(N(C)C(=S)Oc2ccc3ccccc3c2)c1,outcome,[1],inactive
same,AC50,[2],0.61 µM (active)
same,AC50,[3],24.4 µM (active)
same,AC50,[4],20.5 µM (active)
same,outcome,[5],inactive
same,outcome,[6],inactive
same,outcome,[7],inactive
same,outcome,[8],inactive
same,outcome,[9],inactive
same,outcome,[10],inactive
same,outcome,[11],inactive
same,AC50,[12],9.03 µM (active)
same,AC50,[13],1.11 µM (active)
same,outcome,[17],inactive
same,AC50,[14],3.78 µM (active)
same,outcome,[15],inactive
same,outcome,[16],inactive
CNC(=S)NN,outcome,[1],inactive
same,outcome,[2],inactive
same,outcome,[3],inactive
same,outcome,[4],inactive
same,outcome,[5],inactive
same,outcome,[6],inactive
same,outcome,[7],inactive
same,outcome,[8],inactive
same,outcome,[9],inactive
same,outcome,[10],inactive
same,outcome,[11],inactive
same,outcome,[12],inactive
same,outcome,[13],inactive
same,outcome,[14],inactive
same,outcome,[15],inactive
same,outcome,[18],inactive
same,outcome,[16],inactive
same,outcome,[19],inactive
O=S1(=O)OC(c2ccc(O)cc2)(c2ccc(O)cc2)c2ccccc21,outcome,[1],inactive
same,AC50,[2],13.9 µM (active)
same,outcome,[3],inactive
same,outcome,[4],inactive
same,outcome,[5],inactive
same,outcome,[6],inactive
same,outcome,[7],inactive
same,outcome,[8],inactive
same,outcome,[9],inactive
same,outcome,[10],inactive
same,outcome,[11],inactive
same,outcome,[12],inactive
same,outcome,[13],inactive
same,AC50,[14],23.2 µM (active)
same,outcome,[15],inactive
same,outcome,[18],inactive
same,outcome,[19],inactive
